MEKK2 WT-MEK5 = raises or lowers MEK5 binding to wildtype human MEKK2 PB1 domain. binding response (% of control), % at 10 µM. AID 1531. 1.1% of 290,000 active. bead flow cytometry, Alexa488-MEK5 binding to MEKK2 WT; actives lie on both sides; in the data active means binding response below about 67% or above about 130%
MEKK3 PB1 HTS = MEKK3-MEK5 PB1 interaction, increase or decrease; bead-based flow cytometry, Alexa488-MEK5 binding to MEKK3; actives lie on both sides; 0 = blocked by unlabeled MEK5, 100 = vehicle; binding response (% of control), % at 10 µM; Q99759; 1.4% of 290,000 active;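 active means binding response more than 3 SD above or below the average of its plate-row segment, actives on both sides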;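 further: Alexa488 bead fluorescence after subtracting the streptavidin-only scavenger bead signal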
Target sequence (Q99759 whole entry, looked up): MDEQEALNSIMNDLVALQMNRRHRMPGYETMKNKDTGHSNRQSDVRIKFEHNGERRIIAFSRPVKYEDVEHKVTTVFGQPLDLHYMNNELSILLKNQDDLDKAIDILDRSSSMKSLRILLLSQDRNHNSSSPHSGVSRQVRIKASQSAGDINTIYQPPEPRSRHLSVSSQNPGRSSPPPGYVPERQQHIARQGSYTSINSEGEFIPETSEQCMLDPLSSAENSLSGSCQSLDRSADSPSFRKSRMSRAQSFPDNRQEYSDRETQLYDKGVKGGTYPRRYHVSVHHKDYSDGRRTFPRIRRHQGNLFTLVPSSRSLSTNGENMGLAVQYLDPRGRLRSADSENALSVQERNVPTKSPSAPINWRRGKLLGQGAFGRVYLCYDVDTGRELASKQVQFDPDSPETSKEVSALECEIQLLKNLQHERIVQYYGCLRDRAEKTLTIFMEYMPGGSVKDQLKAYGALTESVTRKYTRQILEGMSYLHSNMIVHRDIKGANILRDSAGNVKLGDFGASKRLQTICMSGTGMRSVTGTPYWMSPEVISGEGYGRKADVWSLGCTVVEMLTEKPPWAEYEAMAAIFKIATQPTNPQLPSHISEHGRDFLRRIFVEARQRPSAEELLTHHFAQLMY
NRP1-CendR mod = modulators of CendR peptide binding to human neuropilin-1; 0.85% of 360,000 active; inhibition, % at 25 µM; FAM-RPARPAR peptide binding to NRP-1, fluorescence polarization; AID 602438; O14786;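 active means inhibition or corrected inhibition above about 18%, plus a signal ratio from 0.5 to 1.5, limit read from the data, passing the limit was not always enough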
SKN-1 block = C. elegans SKN-1 inhibition. 0.49% of 360,000 active. C. elegans VP596 Pgst-4::GFP/RFP ratio, acrylamide-induced, 24 h. AID 624304. inhibition, % at 21.8 µM;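 active means interference check ratio from 0.5 to 1.5 plus GFP to RFP signal ratio inhibition reaching or exceeding a fixed threshold, cut at about 30% in these data, passing the limit was not always enough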
MEKK2 mut-MEK5 = signal of MEK5 binding to mutant human MEKK2 PB1 domain | AID 1530 | bead flow cytometry, Alexa488-MEK5 binding to MEKK2 mutant | percent response, % at 10 µM | 0.35% of 290,000 active; in the data active means percent response above about 24%, passing the limit was not always enough
MEKK2wt confirm = raises or lowers MEK5 binding to wildtype human MEKK2, retest | shares compounds with MEKK3 PB1 HTS | bead flow cytometry, Alexa488-MEK5 binding to MEKK2 WT; actives lie on both sides | binding response (% of control), % at 10 µM | 2.4% of 5,900 active; in the data active means binding response below about 16% or above about 210%; inactive means in between
MEKK2mut confirm = signal of MEK5 binding to mutant human MEKK2, retest. shares compounds with MEKK3 PB1 HTS. bead flow cytometry, Alexa488-MEK5 binding to MEKK2 mutant. percent response, % at 10 µM. 2% of 5,900 active; in the data active means percent response mostly above about 71%, no sharp cut-off; inactive means mostly below about 38%;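 further: higher means compound restores mutant binding toward wildtype level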
MEKK3 confirm = MEKK3-MEK5 PB1 inhibition, single concentration confirmation; shares compounds with MEKK3 PB1 HTS; 1.8% of 5,900 active; bead flow cytometry, Alexa488-MEK5 binding to MEKK3; stronger effect = lower value; binding response (% of control), % at 10 µM;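 active means binding response below 72% of control, or above a set upper limit, though filed actives all read lower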;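 further: 100% = DMSO only wells and 0% = binding blocked by excess unlabeled MEK5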
An asterisk follows results filed as active; x = no result given; [ ] = another dose, or the depositor's remark. A selection: hits, their analogues and other compounds. The true share with any hit is near 3.2%.

SMILES | MEKK2 WT-MEK5 | MEKK3 PB1 HTS | NRP1-CendR mod | SKN-1 block | MEKK2 mut-MEK5 | MEKK2wt confirm | MEKK2mut confirm | MEKK3 confirm
CCc1nnc(NC(=O)CSc2ccc(-c3ccccc3OC)nn2)s1 | 83.0 | 67.0*[inhibitor] | 13.6 | 1.9 | -3.0 | 97.0 | -3.0 | 100.0
O=C(/C=C/c1ccccc1)NC1CC2CCC1C2 (stereo not drawn) | 100.0 | 99.0 | 3.9 | 8.2 | -2.0 | x | x | x
Cc1cc(NC(=O)COC(=O)COc2ccc3c(c2)CCC3)no1 | 131.0 | 132.0* | 4.3 | -5.7 | 11.0 | 105.0 | 2.0 | 104.0
O=C(CN1C(=O)NC(Cc2ccccc2)C1=O)Nc1ccc(F)cc1 (stereo not drawn) | 103.0 | 96.0 | 2.8 | -21.8 | 1.0 | x | x | x
COc1ccc(OC)c(S(=O)(=O)N/N=C\c2cn(CC(N)=O)c3ccccc23)c1 | 101.0 | 98.0 | 2.8 | -14.5 | 0.0 | x | x | x
COc1ccc2[nH]cc(CCNC(C)=O)c2c1 | 106.0 | 108.0 | -5.9 | 5.4 | 44.0* | 100.0 | -1.0 | 102.0
O=C(Nc1ccc(F)cc1)c1ccc(CSc2ccccc2)o1 | 107.0 | 145.0* | -11.7 | 16.4 | 0.0 | 106.0 | 2.0 | 105.0
Oc1ccc(Cl)cc1C=NCCc1ccccc1 | 100.0 | 129.0* | 3.1 | 6.3 | 0.0 | 101.0 | -2.0 | 96.0
O=C(N/N=C/c1cccc([N+](=O)[O-])c1)c1cc2ccccc2o1 | 91.0 | 69.0*[inhibitor] | -3.0 | 8.8 | -1.0 | 92.0 | 1.0 | 92.0
COc1ccc(Nc2nc(N3CCCC3)c3ccccc3n2)cc1 | 185.0* | 107.0 | 1.9 | 18.9 | 45.0* | 159.0 | 44.0 | 109.0
CCN1CCN(c2cc(C)c3cc(NC(=S)N4CCN(c5ccccc5F)CC4)ccc3n2)CC1 | 148.0* | 113.0 | 1.8 | 8.2 | 18.0 | 149.0 | 32.0 | 108.0
Cc1cc(NC(=O)CSCC(=O)OCC(=O)c2cccc(Br)c2)no1 | x | x | -26.2 | -5.8 | x | x | x | x
Cc1cccc(NC(=O)CCS(=O)(=O)c2ccc3c(c2)NC(=O)CS3)n1 | 103.0 | 102.0 | -3.4 | 10.4 | 3.0 | x | x | x
O=C(O)CCN1C(=O)/C(=C/c2ccc(-c3nc4ccccc4s3)o2)SC1=S | x | x | -135.4 | 19.7 | x | x | x | x
O=C(Nc1nnc(CCN2CCCCC2)s1)C1CCCCC1 | 112.0 | 112.0 | 7.4 | 20.8 | 8.0 | x | x | x
Cc1cccc(NS(=O)(=O)c2c(C)n[nH]c2C)c1 | 90.0 | 81.0*[inhibitor] | -2.1 | -2.2 | -5.0 | 96.0 | -11.0 | 94.0
O=C(C1CCCN(Cc2cccs2)C1)N1CCCCCC1 (stereo not drawn) | 115.0 | 111.0 | -1.6 | 9.7 | 13.0 | x | x | x
CC(C)(C)n1nnnc1C(c1cc2ccccc2o1)N(CCC#N)Cc1ccccc1 (stereo not drawn) | x | x | 9.3 | 13.0 | x | x | x | x
CN(C)S(=O)(=O)c1ccc(/C(O)=C2/C(=O)C(=O)N(CCCN3CCOCC3)C2c2ccncc2)cc1 (stereo not drawn) | x | x | 9.0 | -7.0 | x | x | x | x
COc1ccc(N2C(=O)/C(=C/c3cccnc3)NC2=S)cc1 | 112.0 | 138.0* | -2.3 | 5.7 | 2.0 | 87.0 | -2.0 | 99.0
Cc1ccc(S(=O)(=O)N2CCC(=O)N([C@H](COCc3cccc(Cl)c3)C(C)C)CC2)cc1 | x | x | -1.7 | 0.0 | x | x | x | x
COc1cc(CN2CCN(Cc3ccc(SC)cc3)CC2)cc(OC)c1O | 80.0 | 92.0 | 22.9* | 4.5 | 2.0 | x | x | x
c1ccc(CNC2CC3CCC2C3)cc1 (stereo not drawn) | x | x | 23.6* | 15.8 | x | x | x | x
CCOc1cc(CNCCCN2CCOCC2)cc(Br)c1OCc1ccccc1Cl | 199.0* | 114.0 | -0.2 | 7.2 | 78.0* | 173.0 | 33.0 | 105.0
COc1cc(C(=O)OCC2CC(c3ccccc3)=NO2)cc(OC)c1OC (stereo not drawn) | 93.0 | 101.0 | -3.4 | 9.4 | 280.0* | 100.0 | 0.0 | 104.0
SMILES | MEKK2 WT-MEK5 | MEKK3 PB1 HTS | NRP1-CendR mod | SKN-1 block | MEKK2 mut-MEK5 | MEKK2wt confirm | MEKK2mut confirm | MEKK3 confirm
CC(C)[C@@H]1CC[C@@H](C)C[C@H]1O | x | x | 5.9 | 4.1 | x | x | x | x
COC(=O)c1ccc(CNC(=O)COC(=O)C23CC4CC(CC(C4)C2)C3)cc1 | 93.0 | 75.0*[inhibitor] | -6.5 | 12.2 | -2.0 | 99.0 | -1.0 | 105.0
CC(C)c1cccc(-c2csc(C(C)(O)c3cccc(F)c3)n2)c1 (stereo not drawn) | x | x | -13.8 | 1.2 | x | x | x | x
COc1cccc(C=NNc2ccc([N+](=O)[O-])cn2)c1OC | x | x | -23.6 | 12.2 | x | x | x | x
Cc1cccc(Nc2nc(-c3ccc(F)cc3)cs2)n1 | 118.0 | 112.0 | 11.2 | 15.7 | 6.0 | x | x | x
COc1c2occc2c(OC(C)=O)c2c(=O)cc(C)oc12 | 79.0 | 80.0*[inhibitor] | 0.5 | 12.5 | 49.0* | 98.0 | -5.0 | 100.0
CCc1nc(C)ccc1OC(=O)C12CC3CC(CC(C3)C1)C2 | 138.0* | 106.0 | 9.4 | 4.8 | 3.0 | 92.0 | -10.0 | 94.0
CCOc1ccccc1C1CC(=O)Nc2cc(OC)c(OC)cc21 (stereo not drawn) | 109.0 | 107.0 | 6.9 | 2.1 | 4.0 | x | x | x
CC(=O)Nc1cccc(-c2ccnc3c2CC(C)(C(=O)NCC2CC2)O3)c1 (stereo not drawn) | x | x | -2.3 | 4.7 | x | x | x | x
CC(Nc1cc(N2CCNCC2)ccc1[N+](=O)[O-])c1ccccc1 (stereo not drawn) | 132.0 | 163.0* | 6.5 | 7.0 | 4.0 | 129.0 | 28.0 | 106.0
CCOC(=O)C1(C(=O)OCC)C(C)CC(=O)N1c1ccccc1OC (stereo not drawn) | x | x | -12.1 | 4.6 | x | x | x | x
C#CCOCCOCCOCCNc1nc(N2CCN(C(=O)[C@H]([C@@H](C)CC)n3cc([C@@H](N)CC(C)C)nn3)CC2)nc(N2CCN(C(=O)[C@H](Cc3cc4ccccc4[nH]3)n3cc([C@@H](N)CC(C)C)nn3)CC2)n1 | 151.0* | 108.0 | x | x | 52.0* | 252.0* | 169.0* | 116.0
CC1(C)CC(=O)C2=C(C1)N(Cc1ccco1)C(=O)C2(NC(=O)c1cccnc1)C(F)(F)F (stereo not drawn) | 66.0 | 56.0*[inhibitor] | -4.1 | -2.5 | -15.0 | x | x | x
CC(C)(C)NC(=O)NC(=O)CSc1ccc(S(=O)(=O)N2CCCCC2)cn1 | x | x | 1.1 | -0.4 | x | x | x | x
COc1ccc(CN2CCN(Cc3c[nH]c4ccccc34)CC2)cc1OC | x | x | 1.6 | -3.2 | x | x | x | x
Cc1ccc2[nH]cc(CCNC(=O)CN3C(=O)c4ccccc4C3=O)c2c1 | 109.0 | 147.0* | -6.4 | 13.8 | -1.0 | 94.0 | -11.0 | 91.0
OCCN1CCN(CCCN2c3ccccc3Sc3ccc(Cl)cc32)CC1 | 160.0* | 79.0 | -6.1 | -7.5 | 10.0 | 141.0 | 27.0 | 105.0
COc1ccc(OC)c(S(=O)(=O)n2ccc(C)n2)c1 | 99.0 | 104.0 | 9.0 | 9.9 | 2.0 | x | x | x

Compound activity from PubChem BioAssay.
